Only some compounds are listed: those with a hit (about 19% of all), similar ones and a draw of the others.
HT1080-NT tox = kills 2HG-producing HT-1080-NT fibrosarcoma cells | Potency, µM (titrated, usually from 46.1 µM), actives largely listed as cytotoxic | 1.6% of 360,000 active | HT-1080-NT fibrosarcoma viability, CellTiter-Glo ATP luminescence, 48 h | AID 686970;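 note: NT is the 2HG producing partner of a matched IDH1 knockdown line; nearly all actives have a fitted effect of over 55% in size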
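Viability of the 2HG-overproducing fibrosarcoma line after 48 hours of compound exposure at 37 degrees C was determined by luminescence with CellTiter-Glo, and concentration-effect curves were then fitted and categorized.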
IL-1B inflam inh = blocks inflammasome-driven IL-1 beta release. activity change, % at 57.5 µM. 4.7% of 360,000 active. THP-1 LPS/ATP IL-1B secretion, AlphaLISA, 16 h; hits give low values; in the data active = activity change below about -50%; inconclusive = mostly about -30% to -49%
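Secreted IL-1B measured by AlphaLISA bead assay after 16 h compound exposure of THP-1 cells; compounds (final up to 57.5 uM) added 1 h before LPS (250 ng/mL) and ATP (1.25 mM) stimulation; lower signal means less secretion.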
DT40 TDP1 no CPT = qHTS for Inhibitors of human tyrosyl-DNA phosphodiesterase 1 (TDP1): qHTS in cells in absence of CPT; Potency, µM (series often up to 46.2 µM), most hits filed as inhibitors; 15% of 420,000 active; DT40 Tdp1-/- hTDP1 cells, no CPT, ATP luminescence, 48 h; AID 686978, 2013; note: nearly all actives have a fitted effect of over 55% in size
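A cellular qHTS used chicken DT40 cells lacking endogenous Tdp1 but carrying stably transfected human TDP1. Compounds were applied without camptothecin, and cell growth kinetics were judged by ATP-dependent luminescence after ≥48 hr.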
TDP1 cell CPT = DT40-hTDP1 cell growth loss with CPT; Potency, µM (doses to about 46.2 µM), usual class: inhibitors; AID 686979; chicken DT40 Tdp1-/-;hTDP1 cells + 20 nM CPT, ATP luminescence, 48 h; 12% of 420,000 active; note: nearly all actives have a fitted effect of over 55% in size
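Chicken DT40 Tdp1-/- cells stably complemented with human TDP1 were seeded at 400 cells/well in medium containing 20 nM camptothecin, exposed to pin-transferred compounds, and grown at 37 °C for at least 48 hr. Viability was read as ATP luminescence.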
HT1080 IDH1KD tx = toxicity to HT-1080 IDH1 knockdown cells (counter line); HT-1080 IDH1 knockdown viability, ATP luminescence, 48 h; 2% of 360,000 active; AID 686971; Potency, µM (top dose mostly 46.1 µM), hits mostly cytotoxic
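Knockdown cells (IDH1KD HT-1080) received compounds 2 h after plating at 750 cells/well and were kept 48 h at 37 °C in 5% FBS RPMI. A CellTiter-Glo luminescence read gave % activity for curve fitting.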
uPA generation = inhibitors of cell surface uPA generation. Potency, µM (top dose mostly 38.3 µM), usual class: inhibitors. AID 540303. cell surface uPA generation assay, qHTS. 0.31% of 330,000 active; active = well fitted inhibition curve with a large enough effect; inconclusive = small, poorly fitted or top-dose-only effect; inactive = no such curve, though single readings can be large or run the other way; tested in mouse RAW 264.7 cells; note: nearly all actives have a fitted effect of over 55% in size
Numbers stand for hits; n = inactive; u = inconclusive; x = not tested or not shown. Unless noted, calls come from the whole dose curve; as a rule, active = well fitted curve in the direction sought with a large enough effect; inconclusive = small, poorly fitted or top-dose-only effect, or another doubt; inactive = no such curve, though single readings can be large; an effect the other way counts as inactive or inconclusive.

SMILES	HT1080-NT tox	IL-1B inflam inh	DT40 TDP1 no CPT	TDP1 cell CPT	HT1080 IDH1KD tx	uPA generation
C/C=C/c1ccc(OCCOc2cccc3cccnc23)c(OC)c1	n	-62	u	u	n	n
O=C(Nc1cccc(Cl)c1Cl)c1ccc2c(c1)N(Cc1cccc(Cl)c1)C(=O)c1ccccc1S2=O (stereo not given)	x	x	n	n	x	x
C=C1CCN(c2ccc(C(=O)NCc3ccc(C)cc3)cc2[N+](=O)[O-])CC1	n	-63	n	n	n	n
Nc1nc(=O)n(C2CC(O)C(CO)O2)cc1Cl (stereo not given)	u	n	n	u	n	x
COc1ccc(CCNC(=O)COc2coc(CN3c4ccccc4CC3C)cc2=O)cc1OC (stereo not given)	n	n	16µM	u	n	n
COc1ccccc1NC(=S)NN=C(C)c1ccccn1	n	n	0.15µM	0.013µM	u	n
CCOCCn1ccc2c(OCC(=O)Nc3ccc(OC(F)(F)F)cc3)cccc2c1=O	x	x	u	n	x	x
O=C(c1cccc(S(=O)(=O)N2CCOCC2)c1)N1CCCC(C(F)(F)F)C1 (stereo not given)	n	n	n	n	n	n
CCOC(=O)C1=C(NC(=S)NC(=O)c2ccccc2)c2ccccc2CC1C(C)C (stereo not given)	u	n	23µM	u	u	n
CCC(CC)CN1C(Nc2ccccc2)=NC[C@@H]1CC(C)C	n	n	u	u	n	n
S=c1[nH]nc(CCCc2n[nH]c(=S)o2)o1	n	n	n	n	n	n
Cc1ccc(C2=NN(S(C)(=O)=O)C(c3cccs3)C2)cc1 (stereo not given)	n	n	u	n	n	n
Cc1ccccc1NC(=O)CN1C(=O)C2C3CC(C(Br)C3Br)C2C1=O (stereo not given)	n	n	16µM	u	n	n
CC(C)C[C@H]1CN=C(Nc2ccccc2)N1CCCCc1ccccc1	n	n	u	25.9µM	n	n
Cc1cc(C)c2c(CN3CCCCC3)cc(=O)oc2c1	n	n	n	n	n	n
Cc1nc2c(=O)n(C)c(=O)n(C)c2nc1Cl	9.2µM	-99	1.2µM	0.58µM	5.8µM	n
Cc1cc(NC(=O)CCSc2ccc(Cl)cc2)no1	n	n	n	n	n	n
C=CCn1c(CCc2cc(C(C)(C)C)c(O)c(C(C)(C)C)c2)n[nH]c1=S	u	u	u	u	u	n
Cc1sc(NC(=O)C2=COCCO2)nc1-c1ccc(Br)cc1	n	n	u	u	n	n
COC(=O)C1=CN(c2ccc(F)cc2)C(N)=C(C#N)C1c1ccc(-c2ccccc2)cc1 (stereo not given)	10µM	n	5.8µM	7.3µM	10µM	x
O=C(C1=C[C@@H](c2ccc3c(c2)OCO3)C[C@@H](OCCCCO)O1)N1CCN(Cc2ccc3c(c2)OCO3)CC1	n	n	u	u	n	n
Cc1cc(C)cc(-n2c(C)cc(C(=S)N3CCOCC3)c2C)c1	n	-54	12µM	u	n	n
CCOc1ccccc1NC(=O)Cc1noc2ccc(C)cc12	x	x	u	n	x	x
COc1ccc(CNC(=O)C2CC(=O)N(C3CCCC3)C2)cc1 (stereo not given)	n	n	n	n	n	n
CC(C)Oc1ccc(CNC(=O)c2cc3ccccn3n2)cc1	x	x	n	n	x	x
SMILES	HT1080-NT tox	IL-1B inflam inh	DT40 TDP1 no CPT	TDP1 cell CPT	HT1080 IDH1KD tx	uPA generation
O=C1[C@H](Cc2ccccc2)NCC=CC[C@@H](c2ccco2)N1Cc1ccccc1	n	n	u	u	n	n
COCC(=O)NCc1ccc2c(c1)cc(C)n2C	n	n	n	n	n	n
COc1ccc(OC)c(CNc2ncc(-c3ccc(Cl)cc3)n2C)c1	x	x	16µM	16µM	x	x
Cc1ccc(N2CC(C)Cn3c2nc2c3c(=O)n(CC(=O)O)c(=O)n2C)cc1 (stereo not given)	x	x	n	n	x	x
O=C(Cn1c(=O)c2cccn2c2ccc(F)cc21)Nc1cccc(F)c1	x	x	n	n	x	x
Cc1ccc(C)c(C(=O)Cn2ncc(Cl)c(Cl)c2=O)c1	n	-103.7	3.26µM	5.8µM	18.4µM	n
OC(CNc1ncnc2sccc12)c1ccccc1 (stereo not given)	u	n	5.2µM	4.1µM	u	n
CC(C)Cc1nc2oc3c(Cl)ncnc3c2c2c1CCC2	n	-102	18µM	13µM	u	x

Screens: PubChem BioAssay, National Center for Advancing Translational Sciences (NCATS)
